Laboratory results taken from PubChem BioAssay (NCI).
Where “and” joins values, the source holds several entries; their conditions need not be identical. Equal values may be shown once. Compounds without any hit were thinned out: in the full panel of roughly 79,000, 15% have a hit. The source holds several records for some structures; these can differ, active in one and inactive in another. Calls of active or inactive are those of the source. Cut-off read from the data, not from the text of the source: active = growth inhibition above about 70%; inactive = the rest.

Assays:
[1] = NCI Yeast Anticancer Drug Screen. Data for the rad50 strain (AID 155);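 note: 0% = growth of vehicle-only cultures of the same strain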; conditions: S. cerevisiae rad50 strain growth inhibition, stronger effect = higher value
How it was run: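 Vehicle-treated cultures provide the reference for the growth inhibition reported for compound-exposed, repair-deficient yeast.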

[2] = NCI Yeast Anticancer Drug Screen. Data for the mec2-1 strain (AID 157); conditions: S. cerevisiae mec2-1 strain, stronger effect = higher value
How it was run: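 Strain: mec2-1 (DNA repair/cell cycle alteration). Compound exposure, then growth measured; inhibition expressed relative to vehicle.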

[3] = NCI Yeast Anticancer Drug Screen. Data for the sgs1 mgt1 strain (AID 161);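 note: 0% = growth of cultures given vehicle only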; conditions: S. cerevisiae sgs1 mgt1 strain, stronger effect = higher value
How it was run: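 Mutant yeast exposed to compound; growth scored against vehicle-only wells.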

[4] = NCI Yeast Anticancer Drug Screen. Data for the cln2 rad14 strain (AID 165);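 note: 0% = growth equal to vehicle treated cultures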; conditions: S. cerevisiae cln2 rad14 strain, stronger effect = higher value
How it was run: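 Compounds are applied to the cln2 rad14 yeast strain, and growth is then compared with that of vehicle-treated cultures to give inhibition.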

[5] = NCI Yeast Anticancer Drug Screen. Data for the bub3 strain (AID 167); conditions: S. cerevisiae bub3 mutant strain, stronger effect = higher value
How it was run: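 Mutant yeast screening strain plus compound; vehicle-treated cultures serve as the 0% inhibition reference.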

[6] = NCI Yeast Anticancer Drug Screen. Data for the mlh1 rad18 strain (AID 175); conditions: S. cerevisiae mlh1 rad18 strain growth inhibition, stronger effect = higher value
How it was run: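 Read-out is yeast growth inhibition, calculated against vehicle-only controls. The compound was applied to a strain engineered with DNA damage repair alterations.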

[7] = at 5.0 µM (retest, dose inferred, filed as 0.5)
[8] = at 50.0 µM (retest, dose inferred, filed as 5.0)

Measured: growth inhibition

CN(C)c1nc(N)c(C#N)c(C#N)c1C#N
inactive: [1]; [7] 21% | [1]; [8] 62% | [1]; at 50.0 µM 69.6% | [2]; [7] 21% | [2]; [8] 44% | [3]; [7] 11% | [3]; [8] 61% | [4]; [7] 27% | [4]; [8] 45% | [4]; at 50.0 µM 53.9% | [5]; [7] 9% | [6]; [7] 26%
active: [2]; at 50.0 µM 88.2% | [3]; at 50.0 µM 80.8% | [5]; [8] 79% | [5]; at 50.0 µM 88.5% | [6]; [8] 85%

O=S(O)CCCCSSCC(O)C(O)CSSCCCCS(=O)O (stereo not given)
inactive: [1]; [7] -7% | [1]; [8] 21% | [1]; at 50.0 µM 49.4% | [2]; [7] 12% | [2]; [8] 44% | [2]; at 50.0 µM 56.1% | [3]; [7] 6% | [3]; [8] 50% | [4]; [7] -10% | [4]; [8] 24% | [4]; at 50.0 µM 37% | [5]; [7] 3% | [5]; [8] 55% | [5]; at 50.0 µM 57.5% | [6]; [7] 3% | [6]; [8] 33%
active: [3]; at 50.0 µM 78.8% | [6]; at 50.0 µM 73%

O=C1OC(c2ccccc2)C(c2ccccc2)=C1c1ccccc1 (stereo not given)
inactive: [1]; [7] -21% | [1]; at 50.0 µM -6% | [2]; [7] -18% | [2]; at 50.0 µM -2.8% | [3]; [7] -3% | [3]; at 50.0 µM 7.1% | [4]; [7] -2% | [4]; at 50.0 µM -29% | [5]; [7] 9% | [5]; at 50.0 µM 9% | [6]; [7] 4% | [6]; at 50.0 µM 3.65%
active: [1]; [8] 91% | [2]; [8] 92% | [3]; [8] 91% | [4]; [8] 86% | [5]; [8] 91% | [6]; [8] 90%

CC(O)CN1CCN(CC(C)O)CC1.[I][Pt+2][I] (stereo not given)
inactive: [1]; [7] -5% | [1]; [8] 27% | [1]; at 50.0 µM 59.7% | [2]; [7] -295% | [2]; [8] 11% | [2]; at 50.0 µM 37.2% | [3]; [7] -1% | [3]; [8] 16% | [4]; [7] 2% | [4]; [8] 7% | [4]; at 50.0 µM 17.9% | [5]; [7] -1% | [5]; [8] 2% | [5]; at 50.0 µM -2% | [6]; [7] -2% | [6]; [8] 16%
active: [3]; at 50.0 µM 78.9% | [6]; at 50.0 µM 92.7%

C[C@H](CCC(=O)O)[C@H]1CC[C@H]2[C@@H]3[C@H](O)C[C@@H]4C[C@H](O)CC[C@]4(C)[C@H]3CC[C@]12C
active: [1]; [8] 94% | [1]; at 50.0 µM 90% | [2]; [8] 96% | [2]; at 50.0 µM 91.3% | [3]; [8] 96% | [3]; at 50.0 µM 92.3% | [4]; [8] 96% | [4]; at 50.0 µM 90.2% | [5]; [8] 98% | [5]; at 50.0 µM 90.5% | [6]; [8] 97% | [6]; at 50.0 µM 90.2%
inactive: [1]; [7] 24% | [2]; [7] -14% | [3]; [7] 9% | [4]; [7] 19% | [5]; [7] -3% | [6]; [7] 6%

CC1CC[P+](c2ccccc2)(c2ccccc2)c2c1ccc1ccccc21 (stereo not given)
inactive: [2]; [7] 54% | [4]; [7] 30% | [5]; [7] 67% | [6]; [7] 64%
active: [1]; [7] 76% | [1]; [8] 98% | [1]; at 50.0 µM 84.9% | [2]; [8] 98% | [2]; at 50.0 µM 90.2% | [3]; [7] 81% | [3]; [8] 98% | [3]; at 50.0 µM 91.2% | [4]; [8] 97% | [4]; at 50.0 µM 88.8% | [5]; [8] 99% | [5]; at 50.0 µM 88.6% | [6]; [8] 97%

O=C1Nc2ccccc2C1(O)C/C(=N/O)c1ccc2ccccc2c1 (stereo not given)
inactive: [1]; [7] 34% | [1]; [8] 36% | [1]; at 50.0 µM 35.1% | [2]; [7] 27% | [2]; [8] 40% | [2]; at 50.0 µM 13.9% | [3]; [8] 51% | [3]; at 50.0 µM 49.5% | [4]; [7] 52% | [4]; [8] 44% | [4]; at 50.0 µM 38% | [5]; [7] 47% | [5]; at 50.0 µM 14.9% | [6]; [7] 40% | [6]; [8] 64% | [6]; at 50.0 µM 66.5%
active: [3]; [7] 71% | [5]; [8] 77%

Cc1c(OCc2cccc3ccccc23)ccc2c(=O)cc(SCCN3CCOCC3)oc12
active: [3]; at 50.0 µM 83% | [6]; at 50.0 µM 73.3%
inactive: [1]; [7] 10% | [1]; [8] 25% | [1]; at 50.0 µM 65.7% | [2]; [7] -1% | [2]; [8] 13% | [2]; at 50.0 µM 30.2% | [3]; [7] 6% | [3]; [8] 49% | [4]; [7] 5% | [4]; [8] 37% | [4]; at 50.0 µM 25.1% | [5]; [7] 7% | [5]; [8] 47% | [5]; at 50.0 µM 13.6% | [6]; [7] 7% | [6]; [8] 35%

Nc1nc(N)c2c(Cl)c(CNc3ccc(Cl)c(Cl)c3)ccc2n1
inactive: [4]; [7] 46%
active: [1]; [7] 82% | [1]; [8] 98% | [1]; at 50.0 µM 88.1% | [2]; [7] 97% | [2]; [8] 98% | [2]; at 50.0 µM 91% | [3]; [7] 81% | [3]; [8] 98% | [3]; at 50.0 µM 90.8% | [4]; [8] 98% | [4]; at 50.0 µM 89.9% | [5]; [7] 74% | [5]; [8] 98% | [5]; at 50.0 µM 89.7% | [6]; [7] 75% | [6]; [8] 98%

O=C1C(Cl)=C(N2CCN(C3=C(Cl)C(=O)c4ccccc4C3=O)CC2)C(=O)c2ccccc21
active: [1]; [8] 98% | [1]; at 50.0 µM 84.4% | [2]; [8] 99% | [2]; at 50.0 µM 87.8% | [3]; [8] 99% | [3]; at 50.0 µM 88.7% | [4]; [8] 98% | [4]; at 50.0 µM 87.8% | [5]; [8] 98% | [5]; at 50.0 µM 87.9% | [6]; [8] 98%
inactive: [1]; [7] 26% | [2]; [7] 8% | [3]; [7] 44% | [4]; [7] 14% | [5]; [7] 39% | [6]; [7] 26%

CCN(CCO)CCNc1ccc(C)c2sc3ccccc3c(=O)c12
active: [1]; [8] 98% | [1]; at 50.0 µM 88.2% | [2]; [8] 92% | [2]; at 50.0 µM 90.7% | [3]; [8] 98% | [3]; at 50.0 µM 91.8% | [4]; [8] 94% | [4]; at 50.0 µM 90.8% | [5]; [8] 98% | [5]; at 50.0 µM 90.5% | [6]; [8] 98%
inactive: [1]; [7] 36% | [2]; [7] 13% | [3]; [7] 9% | [4]; [7] 21% | [5]; [7] 6% | [6]; [7] 23%

Cc1n(Cc2ccccc2)c2c([n+]1C)C(=O)c1ccccc1C2=O
active: [1]; [8] 97% | [1]; at 50.0 µM 86.2% | [2]; [8] 98% | [2]; at 50.0 µM 91.8% | [3]; [8] 98% | [3]; at 50.0 µM 91.2% | [4]; [8] 92% | [4]; at 50.0 µM 89.2% | [5]; [7] 72% | [5]; [8] 98% | [5]; at 50.0 µM 89.2% | [6]; [7] 78% | [6]; [8] 97%
inactive: [1]; [7] 44% | [2]; [7] 50% | [3]; [7] 55% | [4]; [7] 34%

O=C(O)CCN1c2ccccc2Sc2ccccc21
84.3% (active) and 54.4% (inactive): [4]; at 50.0 µM
inactive: [1]; [7] 1% and -19% | [1]; [8] 31% and 27% | [1]; at 50.0 µM 35% and 69.4% | [2]; [7] -22% and -12% | [2]; [8] 40% and 48% | [2]; at 50.0 µM 13.3% and 52% | [3]; [7] -5% and -16% | [3]; [8] 46% and 41% | [3]; at 50.0 µM 27.9% and 69.6% | [4]; [7] -8% and 13% | [4]; [8] 58% and 52% | [5]; [7] -15% and -16% | [5]; [8] 51% and 48% | [5]; at 50.0 µM 64.9% and 39.2% | [6]; [7] -7% and -39% | [6]; [8] 56% and 35% | [6]; at 50.0 µM 42.5% and 54.9%

O=C(CCC(=O)OCCOc1ccccc1)OCCOc1ccccc1
inactive: [1]; [7] 10% | [1]; [8] -1% | [1]; at 50.0 µM -3.5% | [2]; [7] -16% | [2]; [8] -13% | [2]; at 50.0 µM -4.7% | [3]; [7] 17% | [3]; [8] 3% | [3]; at 50.0 µM -6.4% | [4]; [7] 7% | [4]; [8] 20% | [4]; at 50.0 µM 21.6% | [5]; [7] 1% | [5]; [8] 7% | [5]; at 50.0 µM -4% | [6]; [7] 6% | [6]; [8] 30% | [6]; at 50.0 µM -1.75%

CCCCCCCCCCS(=O)CC(CO)NC(=O)/C=C/c1c(C)[nH]c(=O)[nH]c1=O (stereo not given)
active: [1]; [8] 93% | [1]; at 50.0 µM 86.2% | [2]; [8] 94% | [2]; at 50.0 µM 89.8% | [3]; [8] 98% | [3]; at 50.0 µM 88.7% | [4]; [8] 89% | [4]; at 50.0 µM 84.2% | [5]; [8] 96% | [5]; at 50.0 µM 88.3% | [6]; [8] 92%
inactive: [1]; [7] 35% | [2]; [7] 20% | [3]; [7] 68% | [4]; [7] 34% | [5]; [7] 50% | [6]; [7] 53%

COc1cc(OC)c(OC)cc1/C=C\c1ccnc2ccccc12
active: [1]; [8] 73% | [3]; [8] 88% | [3]; at 50.0 µM 88.4% | [5]; [8] 79% | [6]; [8] 83%
inactive: [1]; [7] 19% | [1]; at 50.0 µM 33.8% | [2]; [7] 13% | [2]; [8] 65% | [2]; at 50.0 µM 37% | [3]; [7] 10% | [4]; [7] 18% | [4]; [8] 57% | [4]; at 50.0 µM 41.5% | [5]; [7] 6% | [5]; at 50.0 µM 62.8% | [6]; [7] 13%
